# Where a chain is given by its changes, count along the chain named.
# How the values were obtained:
# Assay in all cases: PBM; 200 nM protein, PBS
# Settings in all cases: dsDNA, one strand shown
# ALX4 [1] = biological target: ALX4 (Homo sapiens, UniProt Q9H161 200-286)
# ALX4 [2] = biological target: ALX4 (Homo sapiens, UniProt Q9H161 200-286, Q225E)
# HOXD13 [3] = biological target: HOXD13 (Homo sapiens, UniProt P35453 263-343)
# PROP1 [4] = biological target: PROP1 (Homo sapiens, UniProt O75360 56-141)
# Chain of PROP1 (Homo sapiens, UniProt O75360 56-141) (O75360 56-141): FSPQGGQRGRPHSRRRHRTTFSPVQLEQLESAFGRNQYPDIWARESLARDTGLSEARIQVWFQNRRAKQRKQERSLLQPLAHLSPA
# PROP1 [5] = biological target: PROP1 (Homo sapiens, UniProt O75360 56-141, R99H)
# Chain of PROP1 (Homo sapiens, UniProt O75360 56-141, R99H) (O75360 56-141 R99H): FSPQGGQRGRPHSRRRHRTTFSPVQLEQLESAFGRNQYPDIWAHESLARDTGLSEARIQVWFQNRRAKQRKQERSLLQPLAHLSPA
# HOXD13 [6] = biological target: HOXD13 (Homo sapiens, UniProt P35453 263-343, T313A)
# Chain of HOXD13 (Homo sapiens, UniProt P35453 263-343, T313A) (P35453 263-343 T313A): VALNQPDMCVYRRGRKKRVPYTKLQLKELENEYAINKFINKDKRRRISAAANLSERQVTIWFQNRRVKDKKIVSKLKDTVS
# PROP1 [7] = biological target: PROP1 (Homo sapiens, UniProt O75360 56-141, F88S)
# Chain of PROP1 (Homo sapiens, UniProt O75360 56-141, F88S) (O75360 56-141 F88S): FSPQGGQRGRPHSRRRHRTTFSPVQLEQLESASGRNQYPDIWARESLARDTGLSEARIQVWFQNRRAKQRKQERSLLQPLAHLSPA
# PAX4 [8] = biological target: T1, PAX4 (Homo sapiens, UniProt O43316 9-242, R200K)
# T1 sequence: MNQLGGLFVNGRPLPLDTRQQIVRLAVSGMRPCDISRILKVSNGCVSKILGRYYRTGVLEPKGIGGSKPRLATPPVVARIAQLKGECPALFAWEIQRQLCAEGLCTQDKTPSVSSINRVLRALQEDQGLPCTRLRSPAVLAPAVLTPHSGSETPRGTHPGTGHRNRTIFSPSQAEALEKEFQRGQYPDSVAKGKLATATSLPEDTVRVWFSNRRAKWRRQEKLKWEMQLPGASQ
# PRRX1 [9] = biological target: PRRX1 (Homo sapiens, UniProt P54821 80-166, F113S)
# Chain of PRRX1 (Homo sapiens, UniProt P54821 80-166, F113S) (P54821 80-166 F113S): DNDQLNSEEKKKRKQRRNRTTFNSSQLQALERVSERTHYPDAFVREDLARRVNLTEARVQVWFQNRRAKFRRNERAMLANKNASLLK
# PAX4 [10] = biological target: T2, PAX4 (Homo sapiens, UniProt O43316 9-242)
# T2 sequence: T1 sequence with K192R
# ALX1 [11] = biological target: ALX1 (Homo sapiens, UniProt Q15699 118-204, L144V)
# Chain of ALX1 (Homo sapiens, UniProt Q15699 118-204, L144V) (Q15699 118-204 L144V): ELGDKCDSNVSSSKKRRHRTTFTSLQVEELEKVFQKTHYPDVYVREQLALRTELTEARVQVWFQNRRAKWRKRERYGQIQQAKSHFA
# PAX4 [12] = biological target: T3, PAX4 (Homo sapiens, UniProt O43316 9-242, R200Q)
# T3 sequence: T1 sequence with K192Q
# ALX1 [13] = biological target: ALX1 (Homo sapiens, UniProt Q15699 118-204, L144R)
# Chain of ALX1 (Homo sapiens, UniProt Q15699 118-204, L144R) (Q15699 118-204 L144R): as the sequence (Q15699 118-204 L144V) above, with V27R counted along it
# PAX4 [14] = biological target: T4, PAX4 (Homo sapiens, UniProt O43316 9-242, F177V)
# T4 sequence: T1 sequence with F169V, K192R
# PAX4 [15] = biological target: T5, PAX4 (Homo sapiens, UniProt O43316 9-242, F177Y)
# T5 sequence: T1 sequence with F169Y, K192R
# HESX1 = HESX1 (Homo sapiens, UniProt Q9UBX0 95-180, F115L)
# Chain of HESX1 (Q9UBX0 95-180 F115L): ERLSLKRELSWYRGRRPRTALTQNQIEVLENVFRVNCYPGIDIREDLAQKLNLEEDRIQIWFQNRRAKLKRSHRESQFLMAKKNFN
# PAX4 [16] = biological target: T6, PAX4 (Homo sapiens, UniProt O43316 9-242, R227W)
# T6 sequence: T1 sequence with K192R, R219W
# PRRX1 [17] = biological target: PRRX1 (Homo sapiens, UniProt P54821 80-166)
# Chain of PRRX1 (Homo sapiens, UniProt P54821 80-166) (P54821 80-166): as the sequence (P54821 80-166 F113S) above, with S34F counted along it
# VAX1 [18] = biological target: VAX1 (Homo sapiens, UniProt Q5SQQ9 86-172)
# Chain of VAX1 (Homo sapiens, UniProt Q5SQQ9 86-172) (Q5SQQ9 86-172): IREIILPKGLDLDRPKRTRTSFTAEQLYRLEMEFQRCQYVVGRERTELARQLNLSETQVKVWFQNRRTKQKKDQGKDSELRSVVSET
# VAX1 [19] = biological target: VAX1 (Homo sapiens, UniProt Q5SQQ9 86-172, T142I)
# Chain of VAX1 (Homo sapiens, UniProt Q5SQQ9 86-172, T142I) (Q5SQQ9 86-172 T142I): as the sequence (Q5SQQ9 86-172) above, with T57I counted along it
# VAX1 [20] = biological target: VAX1 (Homo sapiens, UniProt Q5SQQ9 86-172, K157R)
# Chain of VAX1 (Homo sapiens, UniProt Q5SQQ9 86-172, K157R) (Q5SQQ9 86-172 K157R): as the sequence (Q5SQQ9 86-172) above, with K72R counted along it
# ALX1 [21] = biological target: ALX1 (Homo sapiens, UniProt Q15699 118-204)
# Chain of ALX1 (Homo sapiens, UniProt Q15699 118-204) (Q15699 118-204): as the sequence (Q15699 118-204 L144V) above, with V27L counted along it
# MSX2 [22] = biological target: MSX2 (Homo sapiens, UniProt P35548 130-214, R199I)
# Chain of MSX2 (Homo sapiens, UniProt P35548 130-214, R199I) (P35548 130-214 R199I): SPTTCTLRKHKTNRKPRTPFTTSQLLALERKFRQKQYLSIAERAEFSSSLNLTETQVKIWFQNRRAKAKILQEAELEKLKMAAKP
# MSX2 [23] = biological target: MSX2 (Homo sapiens, UniProt P35548 130-214)
# Chain of MSX2 (Homo sapiens, UniProt P35548 130-214) (P35548 130-214): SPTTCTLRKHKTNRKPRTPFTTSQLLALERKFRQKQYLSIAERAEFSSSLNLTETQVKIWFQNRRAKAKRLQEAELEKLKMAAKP
# MSX2 [24] = biological target: MSX2 (Homo sapiens, UniProt P35548 130-214, F161Y)
# Chain of MSX2 (Homo sapiens, UniProt P35548 130-214, F161Y) (P35548 130-214 F161Y): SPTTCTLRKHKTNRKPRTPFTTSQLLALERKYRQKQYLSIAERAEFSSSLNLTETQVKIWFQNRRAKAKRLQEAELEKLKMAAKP
# HOXB6 [25] = biological target: HOXB6 (Homo sapiens, UniProt P17509 132-218, K202E)
# Chain of HOXB6 (Homo sapiens, UniProt P17509 132-218, K202E) (P17509 132-218 K202E): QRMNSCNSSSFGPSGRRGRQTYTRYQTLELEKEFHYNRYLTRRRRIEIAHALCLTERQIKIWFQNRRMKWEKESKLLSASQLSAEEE
# HOXB6 [26] = biological target: HOXB6 (Homo sapiens, UniProt P17509 132-218)
# Chain of HOXB6 (Homo sapiens, UniProt P17509 132-218) (P17509 132-218): as the sequence (P17509 132-218 K202E) above, with E71K counted along it
# HOXA4 = HOXA4 (Homo sapiens, UniProt Q00056 201-287, R217L)
# Chain of HOXA4 (Q00056 201-287 R217L): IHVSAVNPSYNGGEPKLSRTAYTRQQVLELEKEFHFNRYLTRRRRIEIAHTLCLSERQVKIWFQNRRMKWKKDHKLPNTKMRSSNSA
# ALX3 = ALX3 (Homo sapiens, UniProt O95076 139-225, N203S)
# Chain of ALX3 (O95076 139-225 N203S): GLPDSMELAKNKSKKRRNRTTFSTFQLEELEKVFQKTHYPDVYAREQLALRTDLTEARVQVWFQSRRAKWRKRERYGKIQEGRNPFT
# Chain of ALX4 (Homo sapiens, UniProt Q9H161 200-286, Q225E) (Q9H161 200-286 Q225E): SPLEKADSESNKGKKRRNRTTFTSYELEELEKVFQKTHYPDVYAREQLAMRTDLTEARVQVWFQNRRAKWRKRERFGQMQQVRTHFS
# Chain of ALX4 (Homo sapiens, UniProt Q9H161 200-286) (Q9H161 200-286): as the sequence (Q9H161 200-286 Q225E) above, with E26Q counted along it
# Chain of HOXD13 (Homo sapiens, UniProt P35453 263-343) (P35453 263-343): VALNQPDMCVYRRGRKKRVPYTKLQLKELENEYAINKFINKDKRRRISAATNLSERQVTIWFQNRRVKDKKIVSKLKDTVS
sequence,measurement,setting,value
AATTTATC,binding signal,ALX4 [1],"12 upbm affinity estimate (log intensity, higher = more binding, comparable within an allelic series)"
same,binding signal,ALX4 [2],"11.1 upbm affinity estimate (log intensity, higher = more binding, comparable within an allelic series)"
same,binding signal,HOXD13 [3],"11 upbm affinity estimate (log intensity, higher = more binding, comparable within an allelic series)"
same,binding signal,PROP1 [4],"9.59 upbm affinity estimate (log intensity, higher = more binding, comparable within an allelic series)"
same,binding signal,PROP1 [5],"9.17 upbm affinity estimate (log intensity, higher = more binding, comparable within an allelic series)"
same,binding signal,HOXD13 [6],"10.9 upbm affinity estimate (log intensity, higher = more binding, comparable within an allelic series)"
same,binding signal,PROP1 [7],"7.6 upbm affinity estimate (log intensity, higher = more binding, comparable within an allelic series)"
AATTATGT,binding signal,PAX4 [8],"11.6 upbm affinity estimate (log intensity, higher = more binding, comparable within an allelic series)"
same,binding signal,PRRX1 [9],"11 upbm affinity estimate (log intensity, higher = more binding, comparable within an allelic series)"
same,binding signal,PAX4 [10],"12.1 upbm affinity estimate (log intensity, higher = more binding, comparable within an allelic series)"
same,binding signal,ALX1 [11],"11.4 upbm affinity estimate (log intensity, higher = more binding, comparable within an allelic series)"
same,binding signal,PAX4 [12],"11.8 upbm affinity estimate (log intensity, higher = more binding, comparable within an allelic series)"
same,binding signal,ALX1 [13],"11.1 upbm affinity estimate (log intensity, higher = more binding, comparable within an allelic series)"
same,binding signal,PAX4 [14],"10.7 upbm affinity estimate (log intensity, higher = more binding, comparable within an allelic series)"
same,binding signal,PAX4 [15],"11 upbm affinity estimate (log intensity, higher = more binding, comparable within an allelic series)"
same,binding signal,PROP1 [4],"11 upbm affinity estimate (log intensity, higher = more binding, comparable within an allelic series)"
same,binding signal,PROP1 [5],"10.7 upbm affinity estimate (log intensity, higher = more binding, comparable within an allelic series)"
same,binding signal,PROP1 [7],"7.74 upbm affinity estimate (log intensity, higher = more binding, comparable within an allelic series)"
same,binding signal,HESX1,"7.75 upbm affinity estimate (log intensity, higher = more binding, comparable within an allelic series)"
same,binding signal,PAX4 [16],"11 upbm affinity estimate (log intensity, higher = more binding, comparable within an allelic series)"
same,binding signal,PRRX1 [17],"13.3 upbm affinity estimate (log intensity, higher = more binding, comparable within an allelic series)"
CACAGCTC,binding signal,ALX4 [1],"7.95 upbm affinity estimate (log intensity, higher = more binding, comparable within an allelic series)"
same,binding signal,ALX4 [2],"8.26 upbm affinity estimate (log intensity, higher = more binding, comparable within an allelic series)"
same,binding signal,PROP1 [4],"6.72 upbm affinity estimate (log intensity, higher = more binding, comparable within an allelic series)"
same,binding signal,PROP1 [5],"6.77 upbm affinity estimate (log intensity, higher = more binding, comparable within an allelic series)"
same,binding signal,PROP1 [7],"6.99 upbm affinity estimate (log intensity, higher = more binding, comparable within an allelic series)"
AGGAGCCC,binding signal,ALX4 [1],"7.99 upbm affinity estimate (log intensity, higher = more binding, comparable within an allelic series)"
same,binding signal,ALX4 [2],"8.19 upbm affinity estimate (log intensity, higher = more binding, comparable within an allelic series)"
same,binding signal,VAX1 [18],"6.97 upbm affinity estimate (log intensity, higher = more binding, comparable within an allelic series)"
same,binding signal,VAX1 [19],"7.08 upbm affinity estimate (log intensity, higher = more binding, comparable within an allelic series)"
same,binding signal,VAX1 [20],"7.05 upbm affinity estimate (log intensity, higher = more binding, comparable within an allelic series)"
TGCCAGCA,binding signal,ALX4 [1],"8.19 upbm affinity estimate (log intensity, higher = more binding, comparable within an allelic series)"
same,binding signal,ALX4 [2],"8.28 upbm affinity estimate (log intensity, higher = more binding, comparable within an allelic series)"
same,binding signal,PROP1 [4],"6.8 upbm affinity estimate (log intensity, higher = more binding, comparable within an allelic series)"
same,binding signal,PROP1 [5],"6.79 upbm affinity estimate (log intensity, higher = more binding, comparable within an allelic series)"
same,binding signal,PROP1 [7],"6.93 upbm affinity estimate (log intensity, higher = more binding, comparable within an allelic series)"
AAATTAGT,binding signal,ALX4 [1],"13.5 upbm affinity estimate (log intensity, higher = more binding, comparable within an allelic series)"
same,binding signal,ALX4 [2],"12.5 upbm affinity estimate (log intensity, higher = more binding, comparable within an allelic series)"
same,binding signal,ALX1 [11],"11.4 upbm affinity estimate (log intensity, higher = more binding, comparable within an allelic series)"
same,binding signal,PAX4 [12],"12 upbm affinity estimate (log intensity, higher = more binding, comparable within an allelic series)"
same,binding signal,ALX1 [13],"10.9 upbm affinity estimate (log intensity, higher = more binding, comparable within an allelic series)"
same,binding signal,PAX4 [16],"10.9 upbm affinity estimate (log intensity, higher = more binding, comparable within an allelic series)"
same,binding signal,ALX1 [21],"12.1 upbm affinity estimate (log intensity, higher = more binding, comparable within an allelic series)"
ATAGAGAT,binding signal,PAX4 [8],"10.5 upbm affinity estimate (log intensity, higher = more binding, comparable within an allelic series)"
same,binding signal,PAX4 [10],"10.6 upbm affinity estimate (log intensity, higher = more binding, comparable within an allelic series)"
AGGAGGCG,binding signal,ALX4 [1],"8.14 upbm affinity estimate (log intensity, higher = more binding, comparable within an allelic series)"
same,binding signal,ALX4 [2],"8.12 upbm affinity estimate (log intensity, higher = more binding, comparable within an allelic series)"
same,binding signal,MSX2 [22],"9.45 upbm affinity estimate (log intensity, higher = more binding, comparable within an allelic series)"
same,binding signal,MSX2 [23],"9.43 upbm affinity estimate (log intensity, higher = more binding, comparable within an allelic series)"
same,binding signal,MSX2 [24],"9.49 upbm affinity estimate (log intensity, higher = more binding, comparable within an allelic series)"
AAGGGGGA,binding signal,PAX4 [8],"9.21 upbm affinity estimate (log intensity, higher = more binding, comparable within an allelic series)"
same,binding signal,PAX4 [10],"9.23 upbm affinity estimate (log intensity, higher = more binding, comparable within an allelic series)"
same,binding signal,HOXB6 [25],"8.87 upbm affinity estimate (log intensity, higher = more binding, comparable within an allelic series)"
same,binding signal,PAX4 [12],"9.23 upbm affinity estimate (log intensity, higher = more binding, comparable within an allelic series)"
same,binding signal,PAX4 [14],"9.11 upbm affinity estimate (log intensity, higher = more binding, comparable within an allelic series)"
same,binding signal,PAX4 [15],"9.2 upbm affinity estimate (log intensity, higher = more binding, comparable within an allelic series)"
same,binding signal,PAX4 [16],"9.25 upbm affinity estimate (log intensity, higher = more binding, comparable within an allelic series)"
same,binding signal,HOXB6 [26],"8.75 upbm affinity estimate (log intensity, higher = more binding, comparable within an allelic series)"
AAGTAATT,binding signal,ALX4 [1],"13 upbm affinity estimate (log intensity, higher = more binding, comparable within an allelic series)"
same,binding signal,ALX4 [2],"12 upbm affinity estimate (log intensity, higher = more binding, comparable within an allelic series)"
same,binding signal,HOXA4,"12 upbm affinity estimate (log intensity, higher = more binding, comparable within an allelic series)"
same,binding signal,ALX3,"8.65 upbm affinity estimate (log intensity, higher = more binding, comparable within an allelic series)"
CAGCCGGC,binding signal,PAX4 [8],"9.11 upbm affinity estimate (log intensity, higher = more binding, comparable within an allelic series)"
same,binding signal,PRRX1 [9],"9.15 upbm affinity estimate (log intensity, higher = more binding, comparable within an allelic series)"
same,binding signal,PAX4 [10],"9.27 upbm affinity estimate (log intensity, higher = more binding, comparable within an allelic series)"
same,binding signal,MSX2 [22],"9.43 upbm affinity estimate (log intensity, higher = more binding, comparable within an allelic series)"
same,binding signal,PAX4 [12],"9.19 upbm affinity estimate (log intensity, higher = more binding, comparable within an allelic series)"
same,binding signal,PAX4 [14],"9.05 upbm affinity estimate (log intensity, higher = more binding, comparable within an allelic series)"
same,binding signal,MSX2 [23],"9.21 upbm affinity estimate (log intensity, higher = more binding, comparable within an allelic series)"
same,binding signal,PAX4 [15],"9.05 upbm affinity estimate (log intensity, higher = more binding, comparable within an allelic series)"
same,binding signal,MSX2 [24],"9.41 upbm affinity estimate (log intensity, higher = more binding, comparable within an allelic series)"
same,binding signal,PAX4 [16],"9.13 upbm affinity estimate (log intensity, higher = more binding, comparable within an allelic series)"
same,binding signal,PRRX1 [17],"8.9 upbm affinity estimate (log intensity, higher = more binding, comparable within an allelic series)"

# Source: paper PMC11006913
